Data taken from PubChem BioAssay AID1159580 (chemical genetic matrix, 2015).
“And” between values parts separate entries of the source, which are not always exact repeats. Equal values may be shown once. The whole screen tested about 5,500 compounds, of which about 2,000 (36%) were called active. Not shown: some 18% with an inconclusive outcome. Rule as the data show it: active = normalized growth mostly below about 0.91 (no sharp cut-off); inconclusive = no clear call, values can overlap the other calls; inactive = mostly above about 0.92. Some of the results follow.

Experiment: chemical genetic growth profiling, strain panel (AID 1159580);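 also: tested at 20 µM; growth read once vehicle control cultures reached saturation at 30 °C; 1 = growth at the plate median or of vehicle wells; lower values mean less growth of the strain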
Settings: S. cerevisiae deletion strains, growth OD

Measured: normalized growth

CCC(C)C(=O)O[C@H]1[C@H](O)C2C(CN3CC(C)CCC3[C@@]2(C)O)C2C[C@]34O[C@]5(O)C(OC(=O)C(C)(O)CC)CC[C@@]3(C)C5C(OC(C)=O)[C@@H](OC(C)=O)C4[C@@]21O (stereo partly specified)
inactive: locus YAL013W, strain DEP1, hits give low values 1.01 | locus YAL021C, strain ccr4, hits give low values 1.01 | locus YAL026C, strain drs2, hits give low values 1.02 | locus YAL030W, strain snc1, hits give low values 1.01 | locus YBL061C, strain skt5, hits give low values 1.01 | locus YBR009C, strain hhf1, hits give low values 1.02 | locus YBR021W, strain FUR4, hits give low values 1.01 | locus YBR023C, strain chs3, hits give low values 1.03 | locus YBR171W, strain sec66, hits give low values 1.03 | locus YBR229C, strain ROT2, hits give low values 0.999 | locus YBR231C, strain swc5, hits give low values 1.01 | locus YBR279W, strain paf1, hits give low values 1.02 | locus YCL011C, strain gbp2, hits give low values 1.02 | locus YCL016C, strain dcc1, hits give low values 1.03 | locus YCL029C, strain bik1, hits give low values 0.988 | locus YCL069W, strain vba3, hits give low values 1.02 | locus YCR088W, strain abp1, hits give low values 1.02 | locus YDL005C, strain med2, hits give low values 1.03 | locus YDL035C, strain GPR1, hits give low values 1.02 | locus YDL040C, strain nat1, hits give low values 1.02 | locus YDL074C, strain BRE1, hits give low values 1.02 | locus YDL101C, strain DUN1, hits give low values 1.02 | locus YDL134C, strain PPH21, hits give low values 1.01 | locus YDL185W, strain tfp1, hits give low values 0.995 | locus YDL192W, strain arf1, hits give low values 0.99 | locus YDR001C, strain nth1, hits give low values 1.01 | locus YDR069C, strain doa4, hits give low values 1.02 | locus YDR101C, strain arx1, hits give low values 0.991 | locus YDR137W, strain rgp1, hits give low values 1.04 | locus YDR150W, strain NUM1, hits give low values 1.02 | locus YDR159W, strain sac3, hits give low values 1.04 | locus YDR162C, strain NBP2, hits give low values 1.02 | locus YDR195W, strain ref2 1.01 | locus YDR297W, strain sur2, hits give low values 1.01 | locus YDR318W, strain mcm21, hits give low values 0.984 | locus YDR334W, strain swr1, hits give low values 1.02 | locus YDR335W, strain msn5, hits give low values 1.05 | locus YDR388W, hits give low values 0.989 | locus YDR392W, strain spt3, hits give low values 1.04 | locus YDR502C, strain sam2, hits give low values 0.989 | locus YEL003W, strain gim4, hits give low values 1.02 | locus YEL037C, strain rad23, hits give low values 1.03 | locus YEL061C, strain CIN8 (second series), hits give low values 1.02 | locus YEL061C, strain CIN8, hits give low values 1.01 | locus YER015W, strain faa2, hits give low values 1.02 | locus YER016W, strain bim1, hits give low values 1.03 | locus YER110C, hits give low values 0.982 | locus YER111C, strain swi4, hits give low values 1.02 | locus YER155C, strain BEM2 (second series), hits give low values 1.03 | locus YER155C, strain BEM2, hits give low values 1 | locus YER167W, strain BCK2, hits give low values 1.02 | locus YFR010W, strain ubp6, hits give low values 1.01 | locus YGL078C, strain dbp3, hits give low values 0.986 | locus YGL086W, strain mad1, hits give low values 1 | locus YGL167C, strain pmr1, hits give low values 1.01 | locus YGL173C, strain kem1, hits give low values 1.03 | locus YGL227W, strain vid30, hits give low values 1.03 | locus YGL240W, strain doc1, hits give low values 1.01 | locus YGL248W, strain PDE1, hits give low values 1.01 | locus YGL253W, strain hxk2, hits give low values 1.04 | locus YGR078C, strain PAC10, hits give low values 1.02 | locus YGR135W, strain pre9, hits give low values 0.983 | locus YGR229C, strain SMI1, hits give low values 1 | locus YGR252W, strain gcn5, hits give low values 0.965 | locus YHR013C, strain ard1, hits give low values 1.05 | locus YHR027C, strain rpn1, hits give low values 1.03 | locus YHR030C, strain SLT2, hits give low values 1.01 and 1.05 | locus YHR079C, strain IRE1 (second series), hits give low values 0.993 | locus YHR079C, strain IRE1, hits give low values 1.01 | locus YHR094C, strain hxt1, hits give low values 0.99 | locus YHR129C, strain ARP1, hits give low values 1.01 | locus YHR142W, strain chs7, hits give low values 1.04 | locus YHR200W, strain rpn10, hits give low values 1 | locus YIL066C, strain RNR3, hits give low values 1.01 | locus YIL073C, strain SPO22, hits give low values 1.02 | locus YIL125W, strain kgd1, hits give low values 0.995 | locus YIR030C, strain dcg1, hits give low values 0.993 | locus YJL092W, strain hpr5, hits give low values 1.02 | locus YJL095W, strain BCK1 (second series), hits give low values 1.03 | locus YJL095W, strain BCK1, hits give low values 1.01 and 0.996 | locus YJL115W, strain asf1, hits give low values 1.03 | locus YJL129C, strain trk1, hits give low values 1.04 | locus YJL134W, strain LCB3, hits give low values 1.01 | locus YJL154C, strain vps35, hits give low values 1.02 | locus YJL164C, strain tpk1, hits give low values 1.01 | locus YJL166W, strain qcr8, hits give low values 1.01 | locus YJL168C, strain set2, hits give low values 0.996 | locus YJL187C, strain SWE1 (second series), hits give low values 1.01 | locus YJR043C, strain POL32, hits give low values 0.995 | locus YJR066W, strain TOR1, hits give low values 0.976 | locus YJR075W, strain HOC1, hits give low values 1
